# Shown are actives, neighbours in structure and some others; about 14% of the full set was active somewhere.
# USP8 inh: inhibitors of human USP8 deubiquitinase | P40818 | purified USP8, Ub-rhodamine cleavage fluorescence, 30 min | inhibition, % at 20 µM | 4.2% of 47,000 active | AID 1645853
# USP28 inh: human USP28 deubiquitinase inhibition; purified USP28, Ub-rhodamine cleavage fluorescence, 30 min; inhibition, % at 25 µM; 3% of 47,000 active; AID 1645857
# Target sequence (Q96RU2 whole entry, looked up): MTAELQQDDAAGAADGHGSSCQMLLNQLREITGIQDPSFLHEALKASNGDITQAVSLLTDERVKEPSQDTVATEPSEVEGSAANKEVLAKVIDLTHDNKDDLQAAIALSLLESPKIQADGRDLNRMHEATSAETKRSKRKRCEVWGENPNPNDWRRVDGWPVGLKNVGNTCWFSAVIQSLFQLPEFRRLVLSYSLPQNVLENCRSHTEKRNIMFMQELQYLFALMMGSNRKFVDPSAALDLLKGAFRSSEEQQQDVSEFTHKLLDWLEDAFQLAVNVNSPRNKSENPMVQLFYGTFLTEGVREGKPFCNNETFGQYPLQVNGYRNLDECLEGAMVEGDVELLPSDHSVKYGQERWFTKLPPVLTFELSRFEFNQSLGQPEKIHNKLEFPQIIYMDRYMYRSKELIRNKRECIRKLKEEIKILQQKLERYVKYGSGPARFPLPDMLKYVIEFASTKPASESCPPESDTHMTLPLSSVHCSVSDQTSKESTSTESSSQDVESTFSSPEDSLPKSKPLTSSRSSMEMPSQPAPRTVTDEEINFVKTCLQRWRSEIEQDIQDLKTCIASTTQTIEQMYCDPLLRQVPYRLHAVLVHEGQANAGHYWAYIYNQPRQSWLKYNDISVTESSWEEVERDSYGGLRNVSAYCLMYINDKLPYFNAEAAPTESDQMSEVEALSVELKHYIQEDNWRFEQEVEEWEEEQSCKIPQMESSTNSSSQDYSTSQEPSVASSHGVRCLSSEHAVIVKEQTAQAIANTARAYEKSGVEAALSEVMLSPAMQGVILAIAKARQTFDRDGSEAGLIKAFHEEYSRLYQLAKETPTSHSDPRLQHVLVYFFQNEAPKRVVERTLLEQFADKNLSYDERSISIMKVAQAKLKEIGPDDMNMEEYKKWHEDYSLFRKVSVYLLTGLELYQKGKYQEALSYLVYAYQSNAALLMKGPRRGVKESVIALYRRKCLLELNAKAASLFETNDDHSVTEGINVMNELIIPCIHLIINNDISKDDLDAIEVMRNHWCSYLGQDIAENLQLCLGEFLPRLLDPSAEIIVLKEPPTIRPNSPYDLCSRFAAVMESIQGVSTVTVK
# USP17 inh: human USP17-like deubiquitinase inhibition | A8MUK1 | purified USP17, Ub-rhodamine cleavage fluorescence, 3 h | inhibition, % at 50 µM | 6.5% of 47,000 active | AID 1645855
# USP30 inh: blocks human USP30 ubiquitin-rhodamine cleavage; inhibition, % at 25 µM; Q70CQ3; 5.3% of 47,000 active; purified USP30, Ub-rhodamine cleavage fluorescence
# The depositor's hits bear a star; . = no result given. No stated cut-off is given here; in the data, active means inhibition above about 30%; inactive means the rest.
SMILES,USP8 inh,USP28 inh,USP17 inh,USP30 inh
COc1ccc(C)cc1NC(=O)Cn1ccc2ccn(C)c2c1=O,-1.3,12.6,-8.1,-5.0
COc1ccc(NC(=O)CSc2nnc(-c3cc4ccccc4n3C)o2)cc1,27.0,9.2,17.1,11.5
Cc1nc2n(c(=O)c1C)CCN2CC(=O)N1CCc2ccccc2C1,-14.5,-68.5,-55.0,-136.8
CC(=O)Nc1ccc(S(=O)(=O)NCc2ccc(C(=O)NCCc3ccc(Cl)cc3)cc2)cc1,4.5,91.8*,17.0,95.6*
CN(CCCNC(=O)c1cccc2c1SCCC2=O)c1ccccc1,40.2*,8.4,53.9*,-0.5
NC(=O)C1CN(CC2(O)CCCCC2)CCN(C2CCOCC2)C1 (stereo not given),-27.3,-10.0,-8.1,-24.3
O=S(=O)(c1ccc2c(c1)OCCCO2)N1CCN(Cc2nc3ccccc3s2)CC1,-8.1,-13.6,-24.0,-49.1
COc1cccc(NC(=O)Cn2cc(C(=O)C3CC3)c3ccccc32)c1,25.2,11.6,53.1*,69.2*
C=C1OC(=O)[C@]2([C@H](C)C=CC(=O)[C@@H]2O)[C@H]1O,0.0,5.8,-0.9,1.8
O=C(NCc1ccc(F)cc1)c1cccc(COc2ccc3ccccc3c2)c1,7.8,11.4,7.6,11.0
COc1ccc(Nc2ncc(C(=O)Nc3ccc(Oc4ccccc4)cc3)c3ccccc23)cc1,19.8,14.3,19.4,67.9*
O=C(Cc1nnc2c(-c3nc(C4CC4)no3)cccn12)N1CCCCCC1,43.1*,-10.2,-6.5,-73.5
O=C(Oc1cc(O)cc2c1C[C@@H](OC(=O)c1cc(O)c(O)c(O)c1)[C@@H](c1cc(O)c(O)c(O)c1)O2)c1cc(O)c(O)c(O)c1,-303.8,77.8*,77.3*,0.1
CC(C)(C)C(=O)C1C2C(=O)N(c3ccc4c(c3)OCO4)C(=O)C2C2c3ccccc3C=CN12 (stereo not given),53.3*,64.2*,69.0*,-17.5
O=C(c1cnccn1)N1CCc2ncnc(-c3cccc(F)c3)c2CC1,-10.7,5.6,10.4,4.0
Cc1cc(C)cc(N(CC(=O)NCc2ccc3c(c2)OCO3)C(=O)c2ccc3c(c2)OCCO3)c1,12.6,18.6,23.9,35.7*
COc1cccc(CN2CCCC(c3[nH]nc4nccnc34)C2)c1 (stereo not given),-5.8,1.8,-0.2,16.0
Cc1c(C)c(C)c2[nH]c(-c3ccc4c(c3)OCO4)nc2c1C,10.1,1.7,47.5*,49.3*
Cc1ccc(CNC(=O)c2cc(-c3ccccc3)nn2-c2ccccc2)cc1,19.3,17.2,22.2,34.1*
O=C(CN(c1ccccc1)S(=O)(=O)c1ccccc1[N+](=O)[O-])NCc1ccccc1,-76.1,-0.7,-0.3,7.1
CC(Sc1ncnc2nc[nH]c12)C(=O)Nc1ccc(Br)cc1F (stereo not given),73.6*,11.4,16.1,27.2
O=C1N(Cc2cccc(Cl)c2)CCN1c1ccc2c(c1)CCC2,9.7,60.8*,20.2,14.2
NC(=O)c1ccc(N2CCN(c3ccccc3O)CC2)c([N+](=O)[O-])c1,11.6,12.1,31.6*,-9.9
Cc1cc(=O)n(CC(=O)Nc2ccccc2F)c(N2CCCCC2)n1,-10.3,-7.1,2.0,-12.2
Cc1cccc(NCc2cc(=O)n3cc(C)ccc3n2)c1,11.9,25.9,46.3*,7.5
SMILES,USP8 inh,USP28 inh,USP17 inh,USP30 inh
COc1cccc(NC(=O)C2C3C=CC4(O3)C2C(=O)N(C2CCCCCC2)C4C(=O)NC2CCCCC2)c1 (stereo not given),-3.4,-11.8,3.3,2.1
COc1ccc(CN2CCC(C)n3c(nc4ccccc43)C2)cc1 (stereo not given),7.5,-12.3,-0.1,-9.3
O=C(c1ccco1)N1CCN(C(=O)c2cc3c(s2)CN(C2CC2)C3)CC1,1.0,-9.6,5.5,-81.8
CCn1c(C)ccc(-c2noc(CCC(=O)Nc3nnc(COC)s3)n2)c1=O,-223.4,8.5,-3.2,17.7
CC(C)OC(=O)c1cc2c(ccn2C)n1CC(=O)N(Cc1ccc(Cl)cc1)c1ccccc1,66.6*,7.9,12.3,-47.8
Cc1cc(NCCC(=O)Nc2ccc(F)cc2F)n2nc(-c3cccnc3)nc2n1,-15.1,-20.0,29.0,-82.1
COc1cc2c(=O)n(CC3CCCO3)c(=O)n(CC(=O)c3ccc4c(c3)OCO4)c2cc1OC (stereo not given),47.4*,3.2,10.2,-5.4
c1ccc2c(c1)CCN(c1nc3cc4c(cc3s1)OCO4)C2,33.5*,9.8,27.6,5.3
CNc1nc(C2CCCCN2C(=O)c2ccccc2)nc2c1CN(C(C)=O)CC2 (stereo not given),5.8,-2.0,-5.6,-13.0
COc1ccc(NC(=O)CSc2oc(-c3ccc(C)cc3)nc2S(=O)(=O)c2ccc(Br)cc2)c(OC)c1,12.9,9.9,58.7*,15.6
c1ccc(-c2nc3sc4c(NCc5ccccn5)ncnc4c3c3c2CCC3)cc1,4.6,-5.6,-3.1,-36.7
O=C([C@H]1C[C@@H]2CN(Cc3ccc(F)cc3)C[C@H]1O2)N1CCCC1,-35.1,-1.6,-7.0,-0.1
COc1ccc(NC(=O)CN2CCC(Nc3nc4c(c(=O)[nH]3)CCCC4)CC2)cc1,-1.3,-13.5,-13.7,-7.5
Cc1ccc2nc(N3C(=O)c4oc5ccccc5c(=O)c4C3c3ccc(C)o3)sc2c1 (stereo not given),9.9,13.1,40.4*,41.0*
CC(C)n1c(=O)[nH]c2c(C(=O)N3CCCCC3)snc2c1=O,28.7,13.2,18.5,38.2*
COc1cc(/C=C/C(=O)Nc2nnc(C3CC3)s2)cc(OC)c1OC,7.6,10.6,0.3,-3.1
COc1ccc(NS(=O)(=O)c2cc(NC(=O)c3[nH]c(C)c(C(C)=O)c3C)ccc2N2CCOCC2)cc1,-2.0,-13.5,-13.6,-40.1
Cc1cccc(CN2CCCCCC2c2ccn(C)n2)n1 (stereo not given),-8.5,-3.5,-10.0,-19.4
CC(=O)Nc1cc(-c2cccc(CO)c2)cn2c(-c3cnn(C)c3)cnc12,-19.0,-17.4,-14.1,-68.6
O=C(C1CCC1)N1CCC2(CC1)OC(C(=O)N1CCCCC1)Cn1ccnc12 (stereo not given),-27.1,-10.6,-28.8,-15.5
Cc1cc(C(=O)N2CCOCC2)c(C)n1-c1ccc(O)cc1,94.4*,8.7,86.0*,17.0
CS(=O)(=O)c1cccc(-c2nnc(NC(=O)c3ccc(Cc4ccccc4)cc3)o2)c1,34.9*,18.9,4.8,34.5*
O=C1CC(CNS(=O)(=O)c2ccc(F)cc2F)CN1c1ccc(F)cc1 (stereo not given),0.1,-3.4,4.0,-7.3
CC(C)OCCCn1c(=O)c2ccccc2n2c(CCC(=O)NC3CCN(Cc4ccccc4)CC3)nnc12,-14.5,-20.4,0.7,-30.0
O=C1[C@H]2Cc3c([nH]c4ccccc34)CN2C(=O)CN1Cc1ccccc1,-0.7,0.8,-0.6,-21.6
COc1ccc(-c2cc(C(=O)Nc3cccc(C#N)c3)nn2C2CCS(=O)(=O)C2)cc1 (stereo not given),22.7,18.1,38.9*,19.0
CCOc1cccc(-c2cc(C(=O)Nc3ccc4c(c3)OCO4)c3ccccc3n2)c1,35.8*,-95.8,-59.7,-302.4
COc1ccc(-c2cc3nc([C@H](C)NC(=O)COc4ccccc4F)nn3cn2)cc1,16.7,12.4,38.0*,46.7*
COc1ccc(NC(=O)Cn2c(=O)n(C3CCCCC3)c(=O)c3ccccc32)cc1,12.4,12.1,9.4,21.5
CC(C)CC(=O)N1CC(C(=O)Nc2ccc(F)cc2)C2(CCOCC2)C1 (stereo not given),0.2,6.1,45.6*,14.8

# From PubChem
